Screening data deposited in PubChem BioAssay by National Center for Advancing Translational Sciences (NCATS).
In the library only some 2.6% were active in any assay of this set; here they are far more common.
p53 reactivator: re-activators of mutant p53; AID 504706; Potency, µM (doses to about 92.2 µM), for inactives: at the highest dose activity change, positive = activation, most hits filed as activators; actives 0.063% (n = 320,000); H1299 p53-A138V BP100-luciferase reporter, luminescence, 24 h; active = well fitted activation curve with a large enough effect; inconclusive = small, poorly fitted or top-dose-only effect; inactive = no such curve, though single readings can be large or run the other way; also: potency is read from the fitted curve at half-maximal effect; % of control where 0% means no effect; nearly all actives have a fitted effect of over 45% in size
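H1299 (p53-null), stable ts p53-A138V + BP100-Luc; 1000 cells/well, Opti-MEM/10% FBS; cpd 4 pt, 1:5; 24 h, 37 deg C, 5% CO2; detection reagent 10 min RT; luminescence.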
KCNH2 3.1 block: inhibitors of human KCNH2 3.1 potassium channel isoform. actives 0.95% (n = 340,000). U2OS KCNH2 3.1, thallium flux FluxOr; hits give low values. activity change, % (tested at about 1.8 µM);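 active = maximum activity change below -70%; inconclusive = maximum activity change from -70% to -50%; inactive = maximum activity change above -50%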;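 also: thallium influx rate constant from kinetic fluorescence after stimulation buffer; % is scaled to controls: 0 for no effect and ±100 for the full control effect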
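Normalized rate constant (relative to positive and negative DMSO controls) derived from a 2 min kinetic fluorescence read after stimulation; U2OS cells expressing the 3.1 isoform via virus at 1.77 x 10^8 /mL.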
KCNH2 WT inh: KCNH2 (human, wildtype) channel inhibition | U2OS, BacMam KCNH2, thallium flux FluxOr; hits give low values | Q12809 | activity change, % at 1.84 µM | actives 0.37% (n = 340,000);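 active = maximum activity change below -70%; inconclusive = maximum activity change between -70% and -50%; inactive = maximum activity change above -50%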; also: % is scaled to controls: 0 for no effect and ±100 for the full control effect
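U2OS cells transduced with wild-type KCNH2 virus are loaded with FluxOr dye for 45 min, and thallium flux is measured in kinetic reads before and after stimulation buffer. Rate constants are normalized to DMSO controls.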
TRPV1 potentiator: human TRPV1 potentiation | TRPV1-expressing cells, Fluo-8 calcium influx, capsaicin EC20 potentiation | potentiation, % at 8.33 µM | AID 540277 | actives 0.02% (n = 320,000); in the data active = potentiation above about 80%; inconclusive = between about 30% and that limit; also: 0% is about no effect
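Fluo-8 calcium influx in TRPV1-expressing cells, kinetic read (ex 480/em 520 nm). Compound added and read 3 min for agonist activity, followed by capsaicin at EC20 final and 2 min further read for enhancement.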
ClpP mod: qHTS Assay for Activators of ClpP. ATP-dependent Clp protease proteolytic subunit (Bacillus subtilis (strain 168)), P80244. purified B. subtilis ClpP, FRET peptide cleavage, 20 min. Potency, µM (titrated, usually from 57.5 µM), inactives show at the highest dose activity change, negative = active. actives 1.9% (n = 340,000). AID 651965, 2013; active = well fitted falling curve with a large enough effect; inconclusive = small, poorly fitted or top-dose-only effect; inactive = no such curve, though single readings can be large or run the other way; also: potency is read from the fitted curve at half-maximal effect; the source files actives as falling curves though it sought activators and does not explain the sign; nearly all actives have a fitted effect of over 65% in size
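Buffer: 100 mM Tris/HCl pH8, 100 mM KCl, 0.05% low protease BSA, 2.5% glycerol, 0.01% Tween-20. ClpP 10 microg/mL final; 20 min RT; delta FRET normalized to ADEP and DMSO controls.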
TRPV1 agonist: agonists of human vanilloid receptor 1 (TRPV1) | Q8NER1 | TRPV1-expressing cells, Fluo-8 calcium influx, agonist mode | activation, % at 8.33 µM | actives 0.19% (n = 320,000) | AID 540275; in the data active = activation above about 80%; inconclusive = between about 30% and that limit; also: 0% is about no effect
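Fluo-8 calcium influx in TRPV1-expressing cells, kinetic read (ex 480/em 520 nm). Compound added and read 3 min for agonist activity, followed by capsaicin at EC20 final and 2 min further read for enhancement.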
Numbers without * were called inactive; u = inconclusive; x = not tested or not shown.

SMILES	p53 reactivator	KCNH2 3.1 block	KCNH2 WT inh	TRPV1 potentiator	ClpP mod	TRPV1 agonist
Cc1cccc(NC(=O)CSc2nc(=O)n(CCN3CCOCC3)c3c2CCC3)c1C	x	x	x	x	-11%	x
CC1(C)CC(=O)c2cc(OCC(=O)N3CCCCCC3)ccc2O1	u	13	-12	5	28µM*	10
CC(=O)NCCn1c(SCC(=O)NC2CCCCC2)nc2ccccc2c1=O	-3%	-13	-9	-2	32µM*	2
CCOC(=O)c1nn(-c2cccc(C)c2)c2nc(-c3ccccc3)c(C#N)c(=O)n12	2%	1	-6	3	32µM*	-1
CC(C)N(C)c1ncnc2c1ncn2[C@H]1CN(Cc2ccc(F)cc2)C[C@@H](CO)O1	x	x	x	x	0%	x
Cc1c(C)n(CC(O)CN2CCCCC2)c2ccccc12 (configuration not stated)	2%	3	0	8	32µM*	7
O=C1NCN(c2ccccc2)C12CCN(CCCC(c1ccc(F)cc1)c1ccc(F)cc1)CC2	-8%	1	-194*	7	-2%	-3
CCCC[C@@H]1Cc2[nH][nH]c(=O)c2[C@H](c2ccc3ccccc3c2)O1	x	x	x	x	1%	x
O=C(N/C=N/O)C1=NOC(CNc2ncc(C(F)(F)F)cc2Cl)C1 (configuration not stated)	5%	2	-5	-8	-4%	u
CC(C)CCNC(=O)Nc1cc(C(=O)NCc2cccc(F)c2)ccc1N1CCCC1	x	x	x	x	-8%	x
CCCn1c(N)c(C(=O)CN(C)CC(=O)Nc2ccc(C)cc2)c(=O)[nH]c1=O	2%	-28	-10	22	x	2
CC(=O)N1CCCc2cc(S(=O)(=O)N3CCC(C(=O)N(Cc4ccccc4)C(C)C)CC3)ccc21	x	x	x	x	-6%	x
C(=Nc1ccc(/C=C/c2ccnc3ccccc23)cc1)c1ccco1	x	x	x	x	-1%	x
CCOC(=O)Cc1nn[nH]n1	4%	-128*	-7	-6	x	-1
CCN(CC)CCCOc1cc2nc(N3CCCN(C)CC3)nc(NC3CCN(C)CC3)c2cc1OC	x	x	x	x	4%	x
S=C(Nc1ccc(Br)cc1Cl)N1CCCC1	1%	6	-4	-12	0%	u
Nc1nc(NCc2ccc(F)cc2)c2[nH]cnc2n1	x	x	x	x	0%	x
O=C(CC1CC2CCC1C2)N1CCN(S(=O)(=O)c2ccc(F)cc2)CC1 (configuration not stated)	x	13	-81*	x	-2%	x
Cc1ccc(S(=O)(=O)N2CCN(CC(=O)Nc3ccc([N+](=O)[O-])cc3)CC2)cc1C	-7%	-92*	-76*	-4	-2%	4
Cc1cccc(C)c1NC(=O)C1(C)CSCC(=O)N1CCOc1ccccc1 (configuration not stated)	x	x	x	x	-1%	x
O=C(Cc1c(O)c2ccccc2[nH]c1=O)NC1CCCCCC1	23%	3	9	-1	20µM*	7
CC(C)(C)C(=O)CSc1n[nH]c(-c2ccccc2)n1	x	x	x	x	-1%	x
Cc1ccc(NC2(c3ccccc3)C(=O)c3ccccc3C2=O)cc1F	x	x	x	x	-1%	x
CCn1c(SCC(=O)Nc2ccc(NC(=O)c3ccco3)c(OC)c2)nc2ccccc2c1=O	0%	0	66	4	28µM*	3
Cc1cccc(CN2Cc3cccc4c3[C@H](C=CC4)CC2=O)c1	x	x	x	x	-4%	x
SMILES	p53 reactivator	KCNH2 3.1 block	KCNH2 WT inh	TRPV1 potentiator	ClpP mod	TRPV1 agonist
CCOC(=O)c1cc2c(n(-c3ccccc3)c1=O)CC(C)(C)CC2=O	3%	4	-16	0	13µM*	1
O=C(COC(=O)c1ccccc1C(=O)c1ccccc1)NCCc1ccccc1	-15%	-2	-1	-3	x	8
Nc1cccc2c1C(=O)N(CC(=O)NC13CC4CC(CC(C4)C1)C3)C2=O	0%	7	-105*	4	11%	2
Cc1cc(C(=O)N/N=C/c2cc(N=Nc3ccccc3)ccc2O)n[nH]1	13µM*	12	-15	5	1%	-1
Cc1cc(C)nc(N2CCCC(C(=O)Nc3ccc4c(c3)OCO4)C2)n1 (configuration not stated)	0%	-3	7	7	-3%	83*
CCOc1ccc2nc(NC(=O)CSc3nc4ccccc4c(=O)n3Cc3ccco3)sc2c1	11%	-97*	u	6	-9%	4
COc1ccc(CCNC(=O)c2ccc(F)c(S(=O)(=O)N3CCCCC3)c2)cc1	x	-5	12	x	1%	x
COc1ccc(Br)cc1/C=N/n1c(-c2ccccc2)n[nH]c1=S	x	-8	4	80*	-6%	-6
CCN(CC)c1nn2c(=O)c(C(=O)NCCc3ccc(C)cc3)cnc2s1	x	x	x	x	16µM*	x
CC(/C=N/NC(=O)C(O)c1ccccc1)=C\c1ccccc1 (configuration not stated)	18%	-169*	-13	-5	0%	12
COc1ccccc1C(=O)Nc1ccnn1C1CCN(CC2CC=CCC2)CC1 (configuration not stated)	u	-80*	24	5	1%	3
C=CCN1CN(S(=O)(=O)c2cccs2)c2nc3ccccc3nc21	0%	-4	8	-6	25µM*	5
O=C(CSC1=Nc2ccccc2C2=NC(CC(=O)NC3CCCCC3)C(=O)N12)Nc1ccc(F)cc1 (configuration not stated)	x	x	x	x	14µM*	x
O=C(Cn1c(NCCO)nc2ccccc21)c1ccc([N+](=O)[O-])cc1	0%	-13	29	u	-1%	-3
CC(=O)c1cccc(NC(=S)NCc2ccccc2)c1	x	15	-1	1	0%	u
CCOc1ccc(CC(=O)NC2CC(=O)N(c3ccc(C)c(C)c3)C2)cc1 (configuration not stated)	x	x	x	x	-1%	x
CCC(=O)Nc1cc2nn(-c3ccc(C)cc3)nc2cc1C	12%	8	6	-7	5%	-2
CCc1cc(/C=C/c2ccnc3ccccc23)ccc1N(C)C	x	x	x	x	-1%	x
COc1ccc(CN2CCN(Cc3ccc(C)cc3)CC2)c(OC)c1	-1%	-5	8	-35	-1%	8
c1ccc(OCCNc2nc(NCC3CC3)nc3cc(-c4ccccc4)sc23)cc1	x	x	x	x	25µM*	x
